# For some of these results: Potency and affinity values are given separately.
# Experiments:
# Design in all cases: scale not given: direction of the effect not stated beside the values
# [1] = target: Protein translocase subunit SecA (Escherichia coli (strain K12)) (UniProt P10408); assay: Assay to Identify E. coli SecA ATPase Inhibitors; assay type: functional; conditions: 30 µM
# [2] = target: T1, Ubiquitin-activating enzyme e1, putative (Leishmania donovani (strain BPK282A1)) (UniProt E9BSI1); assay: Leishmania donovani Ubiquitin Activating Enzyme (LdE1); assay type: functional; conditions: 30 µM
# T1 sequence (whole entry): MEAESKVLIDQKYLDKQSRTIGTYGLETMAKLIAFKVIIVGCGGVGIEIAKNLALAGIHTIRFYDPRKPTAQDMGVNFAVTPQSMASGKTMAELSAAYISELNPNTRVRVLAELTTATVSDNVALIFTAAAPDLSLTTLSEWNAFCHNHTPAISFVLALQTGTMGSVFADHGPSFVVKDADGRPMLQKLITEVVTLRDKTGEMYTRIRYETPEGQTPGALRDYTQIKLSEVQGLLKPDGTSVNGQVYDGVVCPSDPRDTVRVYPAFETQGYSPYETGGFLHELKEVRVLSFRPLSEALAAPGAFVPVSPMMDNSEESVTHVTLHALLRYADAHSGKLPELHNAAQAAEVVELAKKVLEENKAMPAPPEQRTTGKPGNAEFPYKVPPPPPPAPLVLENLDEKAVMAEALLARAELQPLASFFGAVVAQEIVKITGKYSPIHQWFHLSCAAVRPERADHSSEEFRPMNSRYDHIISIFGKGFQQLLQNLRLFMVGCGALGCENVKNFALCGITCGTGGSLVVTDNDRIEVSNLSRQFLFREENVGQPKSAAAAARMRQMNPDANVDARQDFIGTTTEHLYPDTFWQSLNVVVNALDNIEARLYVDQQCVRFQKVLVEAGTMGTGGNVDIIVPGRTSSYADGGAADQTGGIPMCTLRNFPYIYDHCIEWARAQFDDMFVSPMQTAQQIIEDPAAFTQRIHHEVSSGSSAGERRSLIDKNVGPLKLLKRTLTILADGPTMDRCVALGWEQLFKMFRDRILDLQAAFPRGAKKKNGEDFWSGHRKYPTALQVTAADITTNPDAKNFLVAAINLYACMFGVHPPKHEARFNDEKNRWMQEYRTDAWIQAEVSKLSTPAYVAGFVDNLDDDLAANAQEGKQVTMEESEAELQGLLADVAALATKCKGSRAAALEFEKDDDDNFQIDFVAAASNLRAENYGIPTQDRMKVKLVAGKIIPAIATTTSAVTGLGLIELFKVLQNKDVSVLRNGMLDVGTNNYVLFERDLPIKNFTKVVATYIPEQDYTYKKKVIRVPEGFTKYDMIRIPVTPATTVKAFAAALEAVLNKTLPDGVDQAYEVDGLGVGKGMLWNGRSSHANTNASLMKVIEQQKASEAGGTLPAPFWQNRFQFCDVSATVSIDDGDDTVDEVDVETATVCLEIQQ
# [3] = target: AMP-activated protein kinase, AMPK (Homo sapiens) (UniProt P54646+O43741+P54619+Q9UGJ0+Q9Y478+Q13131+Q9UGI9); assay: AMP-dependent Kinase enzyme assay. An in vitro enzyme assay that detects ADP turnover that is directly proportional to AMPK activity. This uses naive AMPK that is activated during the assay with MK-8722; assay type: functional; conditions: 30 µM
# [4] = target: Sialic acid-binding Ig-like lectin 9 (Homo sapiens) (UniProt Q9Y336); assay: Hs-Siglec9 ALPHAscreen SOP 20170721; conditions: 10 µM
# [5] = system: Trypanosoma cruzi; assay: Trypanosoma cruzi phosphomannomutase and mannose-1-phosphate guanylyltransferase assay; assay type: functional; conditions: 10 µM
# [6] = target: T2, Arginase-2, mitochondrial (Homo sapiens) (UniProt P78540); assay: in vitro enzyme assay to detect the production of urea directly proportional to the activity of Arginase II; assay type: functional; conditions: 33.3 µM; note: in the data most compounds retested in dose-response had high values
# T2 sequence (whole entry): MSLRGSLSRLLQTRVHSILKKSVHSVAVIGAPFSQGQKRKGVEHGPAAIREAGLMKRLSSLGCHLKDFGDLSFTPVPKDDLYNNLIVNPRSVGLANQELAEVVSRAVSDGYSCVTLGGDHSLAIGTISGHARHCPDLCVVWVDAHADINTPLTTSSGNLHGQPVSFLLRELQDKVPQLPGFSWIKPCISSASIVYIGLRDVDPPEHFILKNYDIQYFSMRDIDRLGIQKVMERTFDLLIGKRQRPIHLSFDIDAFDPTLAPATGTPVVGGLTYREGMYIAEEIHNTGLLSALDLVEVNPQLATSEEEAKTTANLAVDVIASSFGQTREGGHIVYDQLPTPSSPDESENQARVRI
# [7] = target: T3, Proteasome subunit beta (Trypanosoma cruzi) (UniProt O96673); assay: Trypanosoma cruzi proteasome chymotrypsin-like activity (TcProtChymo) assay.; note: in the data most compounds retested in dose-response had high values; assay type: functional; conditions: 9.37 µM
# T3 sequence (whole entry): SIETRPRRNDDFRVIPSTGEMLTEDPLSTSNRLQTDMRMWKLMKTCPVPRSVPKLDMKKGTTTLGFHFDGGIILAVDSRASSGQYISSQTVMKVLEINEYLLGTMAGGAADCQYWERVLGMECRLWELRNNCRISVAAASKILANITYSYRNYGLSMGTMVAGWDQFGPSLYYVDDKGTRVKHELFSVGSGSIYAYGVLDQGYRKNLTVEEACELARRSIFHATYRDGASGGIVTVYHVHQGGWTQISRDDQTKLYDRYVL
# [8] = species: Homo sapiens; assay: To identify inhibition of the IFN signalling (Jak-Stat) pathway via expression of an eGFP reporter gene under the control of an IFN-stimulated response element (ISRE) containing MxA promoter.; assay type: functional; conditions: 30 µM
# [9] = target: T4, Tyrosyl-tRNA synthetase, putative (Trypanosoma cruzi (strain CL Brener)) (UniProt Q4DSP6); assay: Trypanosoma cruzi tyrosyl tRNA synthetase (TcYRS) _High Tyrosine SOP; assay type: functional; conditions: 30 µM; note: in the data most compounds retested in dose-response had high values
# T4 sequence (whole entry): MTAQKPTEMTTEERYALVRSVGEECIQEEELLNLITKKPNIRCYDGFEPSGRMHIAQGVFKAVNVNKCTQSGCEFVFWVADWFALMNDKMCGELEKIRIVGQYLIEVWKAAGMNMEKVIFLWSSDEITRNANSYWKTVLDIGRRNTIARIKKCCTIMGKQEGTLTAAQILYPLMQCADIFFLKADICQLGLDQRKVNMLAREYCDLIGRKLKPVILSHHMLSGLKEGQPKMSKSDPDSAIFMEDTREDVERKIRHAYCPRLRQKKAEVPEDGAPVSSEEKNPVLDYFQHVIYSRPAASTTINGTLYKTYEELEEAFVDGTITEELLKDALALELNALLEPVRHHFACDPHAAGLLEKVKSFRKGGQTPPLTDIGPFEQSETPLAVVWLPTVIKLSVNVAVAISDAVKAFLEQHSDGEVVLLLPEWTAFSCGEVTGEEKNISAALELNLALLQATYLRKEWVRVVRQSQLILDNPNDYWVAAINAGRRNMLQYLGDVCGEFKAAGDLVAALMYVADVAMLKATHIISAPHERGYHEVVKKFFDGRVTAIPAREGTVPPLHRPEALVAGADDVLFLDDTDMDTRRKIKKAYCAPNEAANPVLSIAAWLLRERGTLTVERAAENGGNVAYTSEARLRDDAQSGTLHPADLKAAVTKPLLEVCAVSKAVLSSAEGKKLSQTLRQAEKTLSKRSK
# [10] = target: T4, Tyrosyl-tRNA synthetase, putative (Trypanosoma cruzi (strain CL Brener)); assay: Trypanosoma cruzi tyrosyl tRNA synthetase (TcYRS) SOP; assay type: functional; conditions: 30 µM
# [11] = target: Chromo domain-containing protein 1 (Saccharomyces cerevisiae (strain ATCC 204508 / S288c) (Baker's yeast)) (UniProt P32657); assay: ScCHD-1 Enzyme Inhibition Assay; assay type: functional; conditions: 30 µM; note: in the data most compounds retested in dose-response had high values
# Sequence of Chromo domain-containing protein 1 (Saccharomyces cerevisiae (strain ATCC 204508 / S288c) (Baker's yeast)) (P32657 whole entry, the tested form may be a part): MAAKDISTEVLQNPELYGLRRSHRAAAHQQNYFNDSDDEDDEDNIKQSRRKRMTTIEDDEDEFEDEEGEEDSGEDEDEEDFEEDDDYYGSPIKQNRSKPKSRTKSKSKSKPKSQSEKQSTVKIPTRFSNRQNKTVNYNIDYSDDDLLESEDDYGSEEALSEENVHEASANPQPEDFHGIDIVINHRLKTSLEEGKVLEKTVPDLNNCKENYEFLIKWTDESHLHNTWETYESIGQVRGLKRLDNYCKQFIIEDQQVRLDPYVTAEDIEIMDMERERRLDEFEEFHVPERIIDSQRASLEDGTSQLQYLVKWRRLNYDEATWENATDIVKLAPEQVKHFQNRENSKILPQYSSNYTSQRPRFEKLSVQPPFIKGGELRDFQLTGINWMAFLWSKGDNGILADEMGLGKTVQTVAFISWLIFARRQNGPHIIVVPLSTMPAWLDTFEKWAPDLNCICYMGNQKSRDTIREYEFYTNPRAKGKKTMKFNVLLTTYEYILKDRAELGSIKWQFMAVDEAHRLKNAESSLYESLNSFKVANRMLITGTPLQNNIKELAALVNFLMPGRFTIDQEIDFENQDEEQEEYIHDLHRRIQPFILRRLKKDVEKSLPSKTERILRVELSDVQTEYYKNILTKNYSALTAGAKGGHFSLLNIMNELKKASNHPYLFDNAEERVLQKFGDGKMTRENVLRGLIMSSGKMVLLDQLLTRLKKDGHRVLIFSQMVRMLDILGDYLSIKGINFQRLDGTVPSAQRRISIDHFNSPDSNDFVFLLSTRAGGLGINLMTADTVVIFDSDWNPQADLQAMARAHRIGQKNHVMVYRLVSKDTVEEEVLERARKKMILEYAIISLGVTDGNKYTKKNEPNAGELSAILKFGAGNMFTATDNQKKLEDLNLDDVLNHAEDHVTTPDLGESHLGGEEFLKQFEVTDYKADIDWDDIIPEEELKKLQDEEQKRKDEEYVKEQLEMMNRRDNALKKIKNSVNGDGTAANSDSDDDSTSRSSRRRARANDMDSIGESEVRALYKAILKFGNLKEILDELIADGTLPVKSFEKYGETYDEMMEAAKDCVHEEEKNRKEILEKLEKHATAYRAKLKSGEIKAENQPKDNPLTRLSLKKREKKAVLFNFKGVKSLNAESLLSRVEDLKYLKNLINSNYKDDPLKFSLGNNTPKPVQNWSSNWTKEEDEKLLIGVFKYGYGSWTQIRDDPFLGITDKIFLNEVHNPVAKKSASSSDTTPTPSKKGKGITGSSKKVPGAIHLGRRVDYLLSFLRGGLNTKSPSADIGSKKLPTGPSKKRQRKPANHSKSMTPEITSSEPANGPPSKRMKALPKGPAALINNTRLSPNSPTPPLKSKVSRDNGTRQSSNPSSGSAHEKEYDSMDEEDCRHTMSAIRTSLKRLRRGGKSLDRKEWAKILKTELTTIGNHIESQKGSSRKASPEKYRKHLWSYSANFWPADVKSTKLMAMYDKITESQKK
# Sequence of Protein translocase subunit SecA (Escherichia coli (strain K12)) (P10408 whole entry): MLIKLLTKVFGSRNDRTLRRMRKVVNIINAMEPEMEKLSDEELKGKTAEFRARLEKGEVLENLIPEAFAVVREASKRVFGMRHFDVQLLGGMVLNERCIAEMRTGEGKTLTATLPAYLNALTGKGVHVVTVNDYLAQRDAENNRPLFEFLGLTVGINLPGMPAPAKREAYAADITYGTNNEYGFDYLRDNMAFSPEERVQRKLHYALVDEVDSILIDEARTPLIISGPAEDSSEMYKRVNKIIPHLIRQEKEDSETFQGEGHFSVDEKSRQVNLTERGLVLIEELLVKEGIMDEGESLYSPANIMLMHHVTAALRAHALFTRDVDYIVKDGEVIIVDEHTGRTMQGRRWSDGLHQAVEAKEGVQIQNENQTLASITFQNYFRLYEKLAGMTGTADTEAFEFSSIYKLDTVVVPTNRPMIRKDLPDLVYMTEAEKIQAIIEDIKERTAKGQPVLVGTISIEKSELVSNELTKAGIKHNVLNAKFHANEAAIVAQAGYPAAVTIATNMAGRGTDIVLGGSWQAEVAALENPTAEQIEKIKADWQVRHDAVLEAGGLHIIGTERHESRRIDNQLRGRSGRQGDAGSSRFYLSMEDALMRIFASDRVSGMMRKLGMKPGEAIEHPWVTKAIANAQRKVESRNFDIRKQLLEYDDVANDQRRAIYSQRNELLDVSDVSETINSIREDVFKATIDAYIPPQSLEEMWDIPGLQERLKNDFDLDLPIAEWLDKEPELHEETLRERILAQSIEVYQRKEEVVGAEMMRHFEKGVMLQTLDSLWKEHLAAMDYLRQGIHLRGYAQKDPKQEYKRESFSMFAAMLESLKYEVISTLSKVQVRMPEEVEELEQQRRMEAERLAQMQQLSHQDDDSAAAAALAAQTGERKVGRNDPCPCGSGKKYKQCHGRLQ
# Sequence of Sialic acid-binding Ig-like lectin 9 (Homo sapiens) (Q9Y336 whole entry): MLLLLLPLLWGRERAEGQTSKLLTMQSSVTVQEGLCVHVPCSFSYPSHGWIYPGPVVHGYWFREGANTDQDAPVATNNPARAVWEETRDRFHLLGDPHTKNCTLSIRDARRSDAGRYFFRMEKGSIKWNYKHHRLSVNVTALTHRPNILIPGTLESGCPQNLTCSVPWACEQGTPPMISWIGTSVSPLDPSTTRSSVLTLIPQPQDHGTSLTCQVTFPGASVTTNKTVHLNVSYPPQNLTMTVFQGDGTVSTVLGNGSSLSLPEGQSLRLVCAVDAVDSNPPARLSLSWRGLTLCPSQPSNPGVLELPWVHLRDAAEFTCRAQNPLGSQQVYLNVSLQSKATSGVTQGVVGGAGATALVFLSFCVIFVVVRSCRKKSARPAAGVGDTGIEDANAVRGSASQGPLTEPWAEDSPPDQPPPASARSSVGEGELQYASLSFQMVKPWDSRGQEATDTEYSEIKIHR
Structure (SMILES),Percent Effect [1],Percent Effect [2],Percent Effect [3],Percent Effect [4],Percent Effect [5],Percent Effect [6],Percent Effect [7],Percent Effect [8],Percent Effect [9],Percent Effect [10],Percent Effect [11]
Cc1cnn(CCCNC(=O)N2CCCCC(N3CCCC3)C2)c1 (stereo not given),-2.45%,15.8%,0.679%,7.49%,3.19%,4.21%,15.5%,8.88%,8.33%,19.5%,-2.25%
C=Cc1ccc(C(=O)N2CCCC(Nc3ccc(OC)cc3)C2)cc1 (stereo not given),-0.54%,8.11%,29%,18.1%,5.41%,-1.43%,3.28%,12.3%,10.1%,19.5%,-8.46%
O=C(C1=CCCC1)N1CCO[C@H]2[C@@H](Oc3ccccn3)CC[C@@H]21,-2.61%,13.3%,4.5%,0.0747%,0.787%,3.96%,9.96%,9.01%,7.45%,16.7%,-3.61%
Cn1ccc2c(C(=O)N3CCC(C(N)=O)CC3)cccc21,0.857%,14.7%,2.71%,-1.54%,-4.13%,-9.68%,13.1%,7.15%,8.47%,17.9%,-10.7%
N#Cc1cccnc1NCc1cccnc1N1CCC(C(N)=O)CC1,-4.85%,8.11%,-4.32%,8.48%,0.293%,-0.744%,12.3%,3.17%,3.23%,13.6%,1.32%
CCOc1ccc(C#N)cc1NCC(=O)Nc1cc(C)no1,-6.06%,17.7%,-5.05%,-0.0832%,3.68%,-7.99%,4.34%,-2.7%,3.45%,-130%,-5.12%
Cc1nc(C)n(CC2CCCN(CCCOc3ccccc3)C2)n1 (stereo not given),-3.18%,1.27%,8.34%,3.65%,-0.718%,1.07%,-1.37%,-1.23%,3.12%,12.7%,-5.2%
COCCO[C@H]1CCN(Cc2cccs2)[C@H]1Cc1cccnc1,-3.38%,0%,-12.3%,20.5%,6.35%,-1.24%,11.6%,0.814%,3.23%,6.17%,-1.24%
c1coc(CN2C[C@H](OCC3CCOCC3)[C@H]3COC[C@H]32)c1,-3.71%,8.11%,6.46%,-3.04%,-3.23%,-0.955%,15.3%,13.1%,0%,12.8%,1.07%
Cc1nccn1-c1cc(CNC(=O)C(C)(C)C)ccn1,-0.152%,11%,4.7%,6.88%,0.588%,34.1%,18.1%,-3.27%,2.15%,17.5%,-6.75%
CS(=O)(=O)N1CCCCCC1C1CCN(c2ncccn2)CC1 (stereo not given),-4.78%,2.63%,2.07%,1.83%,-4.13%,-1.92%,2.17%,24.7%,1.47%,7.32%,0.0825%
Cc1nc(CN2CCCC(N(C)Cc3c(C)noc3C)C2)no1 (stereo not given),-2.99%,-15.6%,-0.475%,-1.55%,9.7%,-0.21%,16.6%,6.79%,1.91%,9.41%,-22.6%
CC(Cn1cccn1)NC(=O)N(C)Cc1ccc(Cl)s1 (stereo not given),-7.83%,2.53%,-3.14%,9.63%,7.27%,-8.37%,0.409%,2.27%,-1.48%,3.8%,-2.46%
Cc1nc(C)n(C2CCCN(C(=O)c3sccc3C3CC3)C2)n1 (stereo not given),-1.6%,2.53%,-0.568%,-3.81%,-5%,1.9%,0.409%,22.4%,-2.46%,-8.86%,-7.52%
Fc1ccc(CCN2CCC(c3nnc(-c4cccnc4)o3)CC2)cc1,-1.2%,1.35%,6.27%,-6.66%,-0.988%,-5.8%,18.9%,19.1%,3.23%,9.09%,-14%
COc1ccc(C(=O)N(C)Cc2nnc3ccccn23)c(OC)c1,-4.19%,-5.2%,1.07%,4.72%,2.06%,-1.47%,12.5%,-2.12%,2.86%,14.1%,-15.8%
Cc1ccn(-c2ccccc2NCc2ncc[nH]2)n1,-7.12%,8.22%,-9.03%,-1.61%,0.783%,3.18%,9.41%,-4.65%,4.3%,10%,-3.33%
O=C(CN1CCC(c2cccc(F)c2)C1)NCc1ccco1 (stereo not given),-1.81%,21.1%,4.1%,-1.87%,6.01%,-1.53%,14.4%,27.6%,7.35%,24.4%,-8.76%
CCS(=O)(=O)N1CC[C@]2(C[C@@H](OCC3CC3)CO2)C1,-5.7%,5.41%,-4.19%,27.4%,6.94%,-1.74%,13.3%,1.36%,8.6%,13.6%,-6.86%
Cc1nc(C)n(CC2CCCCN2CCC(=O)Nc2cc(C)on2)n1 (stereo not given),-3.16%,6.33%,3.99%,1.14%,-1.13%,-0.645%,11%,5.13%,-7.29%,12.7%,-9.87%
